Bioassay records (PubChem)
Tau fluor cs = counter-screen for tau fibril formation inhibitors; tau K18 P301L Alexa594 fluorescence, heparin fibrillization; Potency, µM (series often up to 57.7 µM), for inactives: top-dose activity change, negative = decrease; hit rate 0.93% among 280,000; AID 1463; further: potency means the concentration at half of the fitted maximal effect; nearly all actives have a fitted effect of over 55% in size
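Human tau K18 P301L (15 uM unlabeled, 0.24 uM Alexa 594-labeled) in 100 mM sodium acetate pH 7 with 20 uM heparin, 6 hr at 37 C. ThT 30 uM added, 1 hr ambient; Alexa 594 FP and total fluorescence read at 555/632 nm.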
Tau fibril FP = tau fibrillization inhibition (FP). Potency, µM (top dose mostly 57.7 µM), for inactives: at the highest dose activity, negative = inhibition, hits mostly inhibitors. AID 1468. hit rate 0.39% among 280,000. P10636. K18 P301L tau heparin fibrillization, Alexa594 FP, 6 h; further: potency means the concentration at half of the fitted maximal effect; nearly all actives have a fitted effect of over 55% in size
Target sequence (P10636 561-689 P618L limits assumed): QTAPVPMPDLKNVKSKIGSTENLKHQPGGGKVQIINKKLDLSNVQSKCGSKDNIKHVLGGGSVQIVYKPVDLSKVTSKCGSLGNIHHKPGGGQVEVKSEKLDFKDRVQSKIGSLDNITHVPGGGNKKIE
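Quantitative HTS format: compounds meet 15 uM recombinant K18 P301L tau and Alexa 594-tau tracer in 100 mM sodium acetate pH 7; 20 uM heparin triggers fibrillization at 37 C over 6 hr; FP gives the signal.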
Sfp inh = inhibitors of Bacillus subtilis Sfp phosphopantetheinyl transferase; Potency, µM, for the others: largest response in the series, negative = inhibition, usual class: inhibitors; hit rate 3.5% among 310,000; Biochemical Sfp PPTase activity, qHTS;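 further: the enzyme is Sfp with the accession as filed and its product quenches rhodamine fluorescence; potency means the concentration at half of the fitted maximal effect; 0% = enzyme reaction without inhibitor and -100% = no enzyme wells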
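Step 1, compound plus 15 nM Sfp-PPTase, 15 min, room temperature. Step 2, add rhodamine-CoA (5 uM) and BHQ-2-YbbR (12.5 uM). Step 3, read 525/598 nm fluorescence at 0 and 30 min.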
Tau fibril ThT = blocks human tau fibril formation measured by thioflavin T. P10636. recombinant tau K18 P301L, heparin-induced fibrillization, ThT fluorescence. Potency, µM (doses to about 57.4 µM), for inactives: top-dose activity, negative = inhibition, hits mostly inhibitors. hit rate 2.1% among 270,000. AID 1460; further: potency means the concentration at half of the fitted maximal effect; nearly all actives have a fitted effect of over 55% in size
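Using a mix of unlabeled (15 uM) and Alexa 594-labeled (0.24 uM) tau K18 P301L, heparin-triggered fibrillization over 6 hr at 37 C was scored by ThT fluorescence.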
FBPA coupling cs = coupling enzyme interference in Giardia aldolase counter-screen; AID 2472; coupling enzyme system counterscreen, AmpLite Red fluorescence; activity change, negative = inhibition, % at 58.2 µM, hits read low; hit rate 0.67% among 290,000; in the data active means activity change below about -30%
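Activity here indicates interference with the coupling reaction, not aldolase inhibition. Compounds at 57.5 uM final met coupling enzymes for 10 min at RT; substrate and AmpLite Red detection followed, with a 525/598 nm fluorescence read after 20 min.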
G9a inh = inhibitors of human histone lysine methyltransferase G9a; G9a H3K9 monomethylation, AlphaScreen, 2 h; Potency, µM (top dose mostly 102 µM), for inactives: at the highest dose activity, negative = inhibition, most hits filed as inhibitors; hit rate 8.8% among 350,000; further: potency means the concentration at half of the fitted maximal effect; nearly all actives have a fitted effect of over 75% in size
Target sequence (Q96KQ7 913-1193 limits assumed): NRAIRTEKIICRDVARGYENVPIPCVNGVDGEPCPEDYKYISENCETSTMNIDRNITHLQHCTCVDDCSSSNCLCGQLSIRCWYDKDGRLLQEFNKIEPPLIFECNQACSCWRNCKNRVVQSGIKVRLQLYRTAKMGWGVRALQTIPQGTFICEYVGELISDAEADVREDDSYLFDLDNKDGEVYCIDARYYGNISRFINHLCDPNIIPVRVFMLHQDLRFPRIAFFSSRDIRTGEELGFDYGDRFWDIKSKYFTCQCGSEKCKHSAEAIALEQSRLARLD
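Methyltransferase reactions run at room temperature for 2 h (20 nM enzyme, 500 nM biotin-H3K9 peptide, 20 uM SAM) after a 15 min compound preincubation; product detected by AlphaScreen beads and anti-H3K9me1 antibody.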
* hit, by the source's call; ? = inconclusive; . = not tested or not shown; [ ] = dose if it differs, or a comment. Rows were chosen to be rich in hits. Some 11% of all compounds tested hit in one or more screens of this group. Unless noted, the call rests on the fitted dose curve; in most records, active means well fitted curve in the direction sought with a large enough effect; inconclusive means small, poorly fitted or top-dose-only effect, or another doubt; inactive means no such curve, though single readings can be large; an effect the other way counts as inactive or inconclusive. Unless noted, on the % scale 0 is the no-effect control and ±100 the full control effect.

SMILES	Tau fluor cs	Tau fibril FP	Sfp inh	Tau fibril ThT	FBPA coupling cs	G9a inh
C=CCc1ccccc1OCC(O)CN1CCN(CCN2C(=O)c3cccc4cccc(c34)C2=O)CC1 (stereo unspecified)	-1%	-4%	5.6µM*	1%	-10	40µM*
O=C(CN(Cc1ccccc1Cl)C(=O)c1csnn1)NCCc1ccccc1	.	.	0%	.	0	11%
CCC(Oc1ccccc1)C(=O)Nc1nnc(S(=O)(=O)N(CC)CC)s1 (stereo unspecified)	-19%	6%	.	?	.	-26%[59 µM]
COc1ccc(/C=C/C(=O)O)cc1S(=O)(=O)NCc1ccco1	-19%	-11%	-25%	-15%	2	?
COC(=O)n1c(=S)oc2cc(Cl)ccc21	2%	8%	25µM*	-6%	5	2.5µM*
CC(=O)N1c2ccc(Cl)cc2C2C=CCC2C1c1cccc2ccccc12 (stereo unspecified)	-16%	-12%	?	?	-8	13µM*
CC(C)(C)c1nnc(NC(=O)c2cc(-c3ccccc3)nc3ccccc23)s1	-17%	?	20µM*	-12%	-4	?
CCc1ccc(CN2CCN(C(=O)c3cccc(OC)c3OC)CC2)cc1	3%	5%	-20%	-7%	3	8.9µM*
CCn1c(SC(C)C)nnc1-c1cc(-c2ccccc2)sc1N	?	-11%	-17%	13µM*	2	?
Cc1cc(C)cc(NC(=O)CSc2nc3sc4c(c3c(=O)[nH]2)CCCC4)c1	9%	-1%	.	2%	.	6%[59 µM]
O=c1c2cc(Br)ccc2[nH]c(=S)n1Cc1ccccn1	-10%	1%	9%	-9%	1	7.9µM*
Cc1ccc(NC(=O)CSCC(=O)N(C)CC(=O)Nc2ccccc2C(F)(F)F)cc1	.	.	.	.	.	50µM*
COc1ccc(NC(=S)Nc2cccc([N+](=O)[O-])c2)cc1	-20%	6%	-29%	-18%	2	.
COC(=O)c1cc(OC)c(OC)cc1NC(=O)c1cccc(OC)c1OC	-9%	-3%	21%	-13%	0	15%[12.7 µM]
CCc1ccc(C2/C=C\CNC(c3ccccc3)C(=O)N2Cc2ccc(C)cc2)cc1 (stereo unspecified)	.	.	-7%	.	0	.
CCOc1ccc(N2C(=O)C(Cl)=C(N3CCOCC3)C2=O)cc1	.	.	-10%	.	-1	50µM*
CCCCC(=O)Nc1nc2c(OC)cc([N+](=O)[O-])cc2s1	-13%	0%	13%	-11%	-2	0%
O=C1c2cccc3cccc(c23)C(=O)N1CCc1ccccc1	?	?	-6%	?	-10	57%[59 µM]
Cc1ccc(CC(=S)N2CCOCC2)cc1	-4%	-7%	35µM*	-6%	3	8.9µM*
COCC(C)n1c(C)cc(C(=O)CSc2ncccn2)c1C (stereo unspecified)	-6%	3%	-7%	-7%	0	35µM*
Cc1ccc2nc(-c3ccco3)c(Nc3ccccc3)n2c1	-15%	-1%	7%	-1%	0	22%[59 µM]
Cc1ccc(S(=O)(=O)/N=C2/NC(=O)/C(=C/c3ccncc3)S2)cc1	1%	-3%	1%	-10%	-3	?
CCCCCc1nnc(NC(=O)Cc2ccc([N+](=O)[O-])cc2)s1	-21%	-2%	-7%	-18%	2	45µM*
Cc1ccc(/C(O)=C2/C(=O)C(=O)N(c3ccccn3)C2c2ccc(F)cc2)cc1 (stereo unspecified)	.	.	?	.	5	40µM*
CC(=O)c1cccc(NC(=O)C(CC(C)C)NS(=O)(=O)c2ccc3c(c2)CCN3C(C)=O)c1 (stereo unspecified)	-3%	6%	.	2%	.	-44%[59 µM]
SMILES	Tau fluor cs	Tau fibril FP	Sfp inh	Tau fibril ThT	FBPA coupling cs	G9a inh
Cc1cc(C)c(C#N)c(=N)o1	-12%	-17%	14µM*	?	0	1.8µM*
COc1ccc(Oc2ncc3nc(-c4ccc(F)cc4)c(=O)n(CCC#N)c3n2)cc1	.	.	2%	.	-1	-1%[0.501 µM]
CSS(=O)(=O)c1cccc2cccnc12	-12%	?	20µM*	?	-4	0.28µM*
O=C(Cn1ncc(Cl)c(Cl)c1=O)N1CCN(Cc2ccccc2)CC1	-6%	?	-15%	?	-2	56µM*
Cn1sccc1=O	.	.	.	.	.	1.8µM*
Cc1csc(NC(=O)C2CCCC2)n1	-6%	13%	79µM*	-9%	0	40µM*
N[C@H](C(=O)O)[C@H](Cc1ccccc1)C(=O)O	.	.	.	.	.	7.1µM*
O=C(COC(=O)CC1CCCCC1)Nc1c(Cl)cccc1Cl	.	.	.	.	.	17%[12.7 µM]
COC(=O)CNC(=O)C(C)(C)Oc1ccc(Cl)cc1	-2%	0%	-2%	-12%	1	-2%[59 µM]
CC(=O)Nc1ccc(NC(=O)CSc2ccc(-c3ccc4c(c3)OCO4)nn2)cc1	3%	?	-21%	?	2	7.9µM*
Cc1nc(C)c(-c2csc(Nc3ccc(C(=O)O)c(O)c3)n2)s1	.	.	?	.	-2	?
Cc1ccc(S(=O)(=O)N2CCN(C(=O)/C=C/c3ccco3)CC2)cc1	-2%	0%	?	3%	2	45µM*
O=C(CN1CCc2ccccc2C1)Nc1ccccc1C(F)(F)F	.	.	-23%	.	-1	13µM*
Oc1ccccc1-c1nc2cnccn2c1Nc1ccc2c(c1)OCCO2	?	?	8%	?	0	?
CCN1CCN(C(=O)c2ccc3c(c2)c(C)c(C)n3Cc2ccccc2)CC1	-8%	0%	3%	-9%	3	35µM*
O=C(CC(=O)Nc1ccccc1C(=O)O)NNC(=O)Cc1ccccc1	9%	5%	-21%	2%	-1	.
CC(C)(C)/C(COc1ccccc1[N+](=O)[O-])=N/O	-2%	-2%	5%	2%	-17	-16%
Cc1cccc(NC(=O)CCNS(=O)(=O)c2ccc3c(c2)CCN3C(=O)C2CC2)c1	-16%	-7%	.	-3%	.	-7%[59 µM]
CCCCN(C)CCCNC(=O)c1ccc(N2CCCC2=O)cc1	2%	3%	23%	-5%	-1	31%[0.501 µM]
O=C(NCc1ccc(Cl)cc1Cl)c1cccc(N2CCCS2(=O)=O)c1	-29%	3%	.	-12%	.	-5%[59 µM]
COc1cc2nc(N(CCCN(C)C)C(=O)c3ccc(S(=O)(=O)N(C)C4CCCCC4)cc3)sc2cc1OC	.	.	.	.	.	45µM*
CC(C)n1cc(/C=N/Nc2ccc(Cl)c(C(=O)O)c2)c2ccccc21	.	.	-9%	.	9	10µM*
CC1(C)CC(Cc2nc(=S)[nH][nH]2)C(=O)O1 (stereo unspecified)	-2%	-13%	20µM*	-1%	-2	1.8µM*
O=C1/C(=C/N(C(=O)c2ccco2)c2ccc(Br)cc2)Sc2ccccc21	1%	4%	-4%	?	0	45µM*
